Values joined by “and” are separate entries in the source; they are usually repeats but may differ in a detail not shown here. Equal values may be shown once. Screen size: about 5,500 compounds; about 2,000 (36%) were called active. Not shown: some 18% with an inconclusive outcome. Rule as the data show it: active = normalized growth mostly below about 0.91 (no sharp cut-off); inconclusive = no clear call, values can overlap the other calls; inactive = mostly above about 0.92. This is one part of the list.
Experiment: chemical genetic growth profiling, strain panel (AID 1159580);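 also: tested at 20 µM; growth read once vehicle control cultures reached saturation at 30 °C; 1 = growth at the plate median or of vehicle wells; lower values mean less growth of the strain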
Settings: S. cerevisiae deletion strains, growth OD

Measured: normalized growth

C=C1CCC2C(CC2(C)C)C(=O)CCC1O (stereo unspecified)
inactive: locus YAL013W, strain DEP1, active compounds read low 0.984 | locus YAL021C, strain ccr4, active compounds read low 0.94 | locus YAL026C, strain drs2, active compounds read low 0.996 | locus YAL030W, strain snc1, active compounds read low 1 | locus YBL061C, strain skt5, active compounds read low 0.999 | locus YBR009C, strain hhf1, active compounds read low 0.987 | locus YBR021W, strain FUR4, active compounds read low 1.02 | locus YBR023C, strain chs3, active compounds read low 0.986 | locus YBR171W, strain sec66, active compounds read low 1 | locus YBR229C, strain ROT2, active compounds read low 1.01 | locus YBR231C, strain swc5, active compounds read low 1.01 | locus YBR279W, strain paf1, active compounds read low 0.995 | locus YCL011C, strain gbp2, active compounds read low 0.984 | locus YCL016C, strain dcc1, active compounds read low 0.983 | locus YCL029C, strain bik1, active compounds read low 1 | locus YCL061C, strain MRC1, active compounds read low 0.993 | locus YCL069W, strain vba3, active compounds read low 0.999 | locus YCR088W, strain abp1, active compounds read low 0.993 | locus YDL005C, strain med2, active compounds read low 0.991 | locus YDL035C, strain GPR1, active compounds read low 1 | locus YDL040C, strain nat1, active compounds read low 1 | locus YDL074C, strain BRE1, active compounds read low 1 | locus YDL101C, strain DUN1, active compounds read low 1.03 | locus YDL134C, strain PPH21, active compounds read low 1.04 | locus YDL185W, strain tfp1, active compounds read low 1.03 | locus YDL192W, strain arf1, active compounds read low 0.992 | locus YDR001C, strain nth1, active compounds read low 0.976 | locus YDR069C, strain doa4, active compounds read low 0.981 | locus YDR101C, strain arx1, active compounds read low 0.995 | locus YDR137W, strain rgp1, active compounds read low 0.985 | locus YDR159W, strain sac3, active compounds read low 1.06 | locus YDR162C, strain NBP2, active compounds read low 1.01 | locus YDR195W, strain ref2 0.968 | locus YDR297W, strain sur2, active compounds read low 1.01 | locus YDR318W, strain mcm21, active compounds read low 1 | locus YDR334W, strain swr1, active compounds read low 0.988 | locus YDR335W, strain msn5, active compounds read low 0.985 | locus YDR388W, active compounds read low 1.02 | locus YDR392W, strain spt3, active compounds read low 0.911 | locus YDR502C, strain sam2, active compounds read low 1.04 | locus YEL003W, strain gim4, active compounds read low 1 | locus YEL037C, strain rad23, active compounds read low 0.993 | locus YEL061C, strain CIN8 (second series), active compounds read low 0.993 | locus YEL061C, strain CIN8, active compounds read low 1.02 | locus YER015W, strain faa2, active compounds read low 0.981 | locus YER016W, strain bim1, active compounds read low 1 | locus YER110C, active compounds read low 1.02 | locus YER111C, strain swi4, active compounds read low 0.997 | locus YER155C, strain BEM2 (second series), active compounds read low 1.03 | locus YER155C, strain BEM2, active compounds read low 1 | locus YER167W, strain BCK2, active compounds read low 1 | locus YFR010W, strain ubp6, active compounds read low 0.996 | locus YGL078C, strain dbp3, active compounds read low 1.04 | locus YGL086W, strain mad1, active compounds read low 1.02 | locus YGL167C, strain pmr1, active compounds read low 0.975 | locus YGL173C, strain kem1, active compounds read low 1 | locus YGL227W, strain vid30, active compounds read low 0.985 | locus YGL240W, strain doc1, active compounds read low 1 | locus YGL248W, strain PDE1, active compounds read low 1.05 | locus YGL253W, strain hxk2, active compounds read low 1.02 | locus YGR078C, strain PAC10, active compounds read low 1.02 | locus YGR135W, strain pre9, active compounds read low 1.08 | locus YGR229C, strain SMI1, active compounds read low 0.945 | locus YGR252W, strain gcn5, active compounds read low 1.08 | locus YHR013C, strain ard1, active compounds read low 0.978 | locus YHR027C, strain rpn1, active compounds read low 1 | locus YHR030C, strain SLT2, active compounds read low 1.02 | locus YHR079C, strain IRE1 (second series), active compounds read low 1.01 | locus YHR079C, strain IRE1, active compounds read low 1.03 | locus YHR094C, strain hxt1, active compounds read low 1.01 | locus YHR129C, strain ARP1, active compounds read low 1.01 | locus YHR142W, strain chs7, active compounds read low 0.979 | locus YHR200W, strain rpn10, active compounds read low 1.03 | locus YIL066C, strain RNR3, active compounds read low 1.02 | locus YIL073C, strain SPO22, active compounds read low 1.09 | locus YIL125W, strain kgd1, active compounds read low 1.01 | locus YIR030C, strain dcg1, active compounds read low 1.01 | locus YJL092W, strain hpr5, active compounds read low 0.988 | locus YJL095W, strain BCK1 (second series), active compounds read low 0.987 | locus YJL095W, strain BCK1, active compounds read low 1.08 and 1.04 | locus YJL115W, strain asf1, active compounds read low 0.961 | locus YJL129C, strain trk1, active compounds read low 0.984 | locus YJL134W, strain LCB3, active compounds read low 1.01 | locus YJL154C, strain vps35, active compounds read low 0.99 | locus YJL164C, strain tpk1, active compounds read low 0.963 | locus YJL166W, strain qcr8, active compounds read low 0.993

From PubChem BioAssay AID1159580 (chemical genetic matrix, 2015)
